# Data from publication PMC7819943, “Rice protein-binding microarrays: a tool to detect cis-acting elements near promoter regions in rice”.
# Whole data set: some 68,000 sequences, median “fluorescence intensity (a.u.)” near 9,100, cut for the highest 2% near 16,000. Many of the other results were omitted from the sample, so the highest values are more common in it than they were.
# Target: OsWRKY34 (Oryza sativa, UniProt Q0JBA9 1-250)
# Experiment: protein-binding microarray (RPBM); PBS, 2% BSA, 51.3 ng/ul salmon testes DNA, 50 uM zinc acetate, 200 nM TF, 25 C, 1 h; high values mean tight binding
# Details: protein: recombinant; tags: N-terminal polyhistidine and DsRed monomer fusion (pET32a); label: CyDye5-dUTP incorporated in the synthesized complementary strand; 3' TTTTT single-stranded linker to array surface; dsDNA, one strand shown
# Outline: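 Binding signal is reported as fluorescence intensity per feature (arbitrary units) from an Axon 4000B scanner. Incubation used 200 nM of each Ni–NTA-purified, N-terminally polyhistidine- and DsRed-fused transcription factor from E. coli BL21-CodonPlus on a double-stranded custom Agilent array for 1 h at 25 °C, with 50 µM zinc acetate in the buffer, followed by washing.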
# OsWRKY34, sequence (Q0JBA9 entry or part of it): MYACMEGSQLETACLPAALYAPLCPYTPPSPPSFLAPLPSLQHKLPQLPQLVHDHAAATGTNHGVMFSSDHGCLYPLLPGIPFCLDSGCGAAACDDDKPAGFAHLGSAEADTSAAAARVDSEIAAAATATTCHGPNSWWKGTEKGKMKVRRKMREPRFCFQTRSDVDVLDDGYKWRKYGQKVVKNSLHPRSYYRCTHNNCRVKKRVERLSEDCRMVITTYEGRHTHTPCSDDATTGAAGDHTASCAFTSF
row,Sequence,binding signal
1,CTATACTCACCCACTTGCCAATTTGCCATTGCCAACACCTCGGAGTCACCTAGTGCAG,9100 fluorescence intensity (a.u.)
2,CCCATCAACCGCCAAAGACTTCCCGCGCGCGTCTACATATCGGAGTCACCTAGTGCAG,8450 fluorescence intensity (a.u.)
3,ACTGCTGTCTCCGCGTTACTCTACGCATGCATGCATGTATCGGAGTCACCTAGTGCAG,10000 fluorescence intensity (a.u.)
4,GCCTGGTTTTATAAGTTGTGGGATGGGTTATATCTAGTATCGGAGTCACCTAGTGCAG,28800 fluorescence intensity (a.u.)
5,GCCGTTGACTTTTTATCCAACGTTTGATCATTCGTCTTATCGGAGTCACCTAGTGCAG,40800 fluorescence intensity (a.u.)
6,TAGGTGAGGGCGGTGCGCTTGTCGACGGGGTTGAAGGGGACGGAGTCACCTAGTGCAG,10700 fluorescence intensity (a.u.)
7,TCCTCATGCCTCTTTTTCCTCCTCCTTCCTTCTCTCATTCCGGAGTCACCTAGTGCAG,10200 fluorescence intensity (a.u.)
8,AATTTTCTTAAAATTTGAGGTTTAGTTTGACTTTCTTTTTCGGAGTCACCTAGTGCAG,9400 fluorescence intensity (a.u.)
9,ATTCATTACACCATGTTTCTTTCTTTCTTTCGAGGACCCTCGGAGTCACCTAGTGCAG,8370 fluorescence intensity (a.u.)
10,CAGGGGTGGGTGTTAGCTGTTGTGCAAGAAGTGGTGTTTGCGGAGTCACCTAGTGCAG,10600 fluorescence intensity (a.u.)
11,TTAGTAGTATATCGTCACCAATTATTGTAGTTAGCTCCACCGGAGTCACCTAGTGCAG,9580 fluorescence intensity (a.u.)
12,TTTCTTGGCTGGTTTGGTTGTGGATTGGATTGGATTGGGTCGGAGTCACCTAGTGCAG,16100 fluorescence intensity (a.u.)
13,GATTTGGGGATTTGGGGTTTGATTTAGGATGTGCATGCCACGGAGTCACCTAGTGCAG,21400 fluorescence intensity (a.u.)
14,TGTTTGACATCGTTGACTTTTTAACACATGTTTCACTGTTCGGAGTCACCTAGTGCAG,36000 fluorescence intensity (a.u.)
15,TATATATATATATATATATAGATTTATTGACATCTATATGCGGAGTCACCTAGTGCAG,9230 fluorescence intensity (a.u.)
16,GCATTCGTTTCAGGCTGTTCCCAACCTCTCTCCCTTGTTTCGGAGTCACCTAGTGCAG,12000 fluorescence intensity (a.u.)
17,CGACAGTTTCCTTTTTCGCGACCACTTCCGATCTCCTAAACGGAGTCACCTAGTGCAG,17000 fluorescence intensity (a.u.)
18,ATTCGTTCTGGTTTTCTTCGGGGTTTATTGATTCACGCGACGGAGTCACCTAGTGCAG,18200 fluorescence intensity (a.u.)
19,TTCTGAACCGTGTTAAAATGCTACAAAATTTTCCCTTTTTCGGAGTCACCTAGTGCAG,8570 fluorescence intensity (a.u.)
20,CGCCATCACTGCCAAGCTCGCCGGCTACATCGCCCGCGCCCGGAGTCACCTAGTGCAG,8040 fluorescence intensity (a.u.)
21,CCCTCCGTATTTTAATGTATGACGCCGTTGACTTTTTGACCGGAGTCACCTAGTGCAG,26800 fluorescence intensity (a.u.)

row,Sequence,binding signal
1,TGATGTGTGGGTGGTGGTGGTGGTGTGCCTTGTGTAGGTACGGAGTCACCTAGTGCAG,20800 fluorescence intensity (a.u.)
2,CACGCCATTAAGCTTTTTTTATATACATATAGTCAATGTTCGGAGTCACCTAGTGCAG,9130 fluorescence intensity (a.u.)
3,TTGATTTTTTTAGCACATGTTTGACCGTTCGTCTTATTAACGGAGTCACCTAGTGCAG,13200 fluorescence intensity (a.u.)
4,TGGTGGGTGCATTGTTGTTCACATTCCGGATCCCTGCATCCGGAGTCACCTAGTGCAG,9220 fluorescence intensity (a.u.)
5,CGTATTTTAATATATGACGCCCGCCGTTGACTTTTTGTCTCGGAGTCACCTAGTGCAG,27800 fluorescence intensity (a.u.)
6,GTCGTCGTCTTCGTCTCGAGTTCTTGGTTGGTTGGATCTACGGAGTCACCTAGTGCAG,19400 fluorescence intensity (a.u.)
7,CTACATCTTCTCTCGCTATCTCTCTCTGTACTCTCTCTCTCGGAGTCACCTAGTGCAG,11400 fluorescence intensity (a.u.)
8,ACCATCACTTTTACTCTCTTTCTGCCTTAAAATCTCAATACGGAGTCACCTAGTGCAG,8590 fluorescence intensity (a.u.)
9,CCGTTGGCTTTTTTAAACATGTTTGACCGTTTATTTTATTCGGAGTCACCTAGTGCAG,14100 fluorescence intensity (a.u.)
10,TGAATGCACCATGTCTTTTGCTCCGTCCGTCATAAAAAAACGGAGTCACCTAGTGCAG,8950 fluorescence intensity (a.u.)
11,CTTGTGGCTTGTGCAATTCTGTTTCATCGAGTTTGTTAACCGGAGTCACCTAGTGCAG,8830 fluorescence intensity (a.u.)
12,AGAAAAGAATCTACAGTACCCACATGGCATACTCTCTTTTCGGAGTCACCTAGTGCAG,9950 fluorescence intensity (a.u.)
13,ACGGGGATGACTCCGATGACTCTCCTGGCCTCGCCGCCTCCGGAGTCACCTAGTGCAG,8120 fluorescence intensity (a.u.)
14,AGGTGAGAGGAGGAGAGAGACGGGTTTAGGGCTTTAGGAGCGGAGTCACCTAGTGCAG,8040 fluorescence intensity (a.u.)
15,CGTTGGGAGTTGGGAGGGATGGGTGGTGCATCAAGATTGACGGAGTCACCTAGTGCAG,23500 fluorescence intensity (a.u.)
16,CTAAAAGTCAATCCACGCCACCATCGATCTCTCTATCCAACGGAGTCACCTAGTGCAG,9440 fluorescence intensity (a.u.)
17,CGGGGAAGGAGAGGGGCGTTAGGGAGGAGGGGCGCACAGACGGAGTCACCTAGTGCAG,16800 fluorescence intensity (a.u.)
18,GTATTTTCGATTGTTTACACTATAATTAGACTGTTTTATACGGAGTCACCTAGTGCAG,8600 fluorescence intensity (a.u.)
19,CCCCATTTTCTTTGTTTCTACTTCTCTTTCCCTTTCTTGTCGGAGTCACCTAGTGCAG,10700 fluorescence intensity (a.u.)
20,TGAAGGGCGGGAGGGGCGTTGCGCGGGAGTGGCCGCGCGGCGGAGTCACCTAGTGCAG,8670 fluorescence intensity (a.u.)
21,TCTCCTCACCGGCCCCTCTTCCCCTTCGATTCTGGCGGCTCGGAGTCACCTAGTGCAG,8880 fluorescence intensity (a.u.)

row,Sequence,binding signal
1,TTACCTCGCGTACCCTCGCACCCGTCTCCCGCAGACAGATCGGAGTCACCTAGTGCAG,8480 fluorescence intensity (a.u.)
2,GACGGCGACCGAAGGGGACAAGGAGGCGGGGCGGGGCGGCCGGAGTCACCTAGTGCAG,14000 fluorescence intensity (a.u.)
3,CTCTCCGTGCATCTATATAAACTGGCCCTGATCAATCTCACGGAGTCACCTAGTGCAG,9650 fluorescence intensity (a.u.)
4,GTTAGTGTGTGGTTTGTTGCGTGCAGTCAGGTGCACTCGGCGGAGTCACCTAGTGCAG,11000 fluorescence intensity (a.u.)
5,CCATCGCCATTGACACGGACACCTTACCTGTCACAAAGAACGGAGTCACCTAGTGCAG,8160 fluorescence intensity (a.u.)
6,CATTTTCTTGGTTTGGTCTTTTTTATTGTTGGGTGTGTTTCGGAGTCACCTAGTGCAG,15500 fluorescence intensity (a.u.)
7,GTTCCAAAATTTTTCTTTAAACTTCCAACATTTTCATCACCGGAGTCACCTAGTGCAG,9190 fluorescence intensity (a.u.)
8,CGTCACTTTTTTTTCTCCCCTATTTCTTTTCTCCTTTTCTCGGAGTCACCTAGTGCAG,10900 fluorescence intensity (a.u.)
9,TTCTTTTGCCGTGCTCCCAGATTCTCCGGTCGCCACGACTCGGAGTCACCTAGTGCAG,8590 fluorescence intensity (a.u.)
10,AATATTTTTTTTCTCAATCATTTCTTATCATTATTATTATCGGAGTCACCTAGTGCAG,8280 fluorescence intensity (a.u.)
11,TGTGCCCGCTGCGCCAAGGGCTACGCCGTCCAGTCCGACTCGGAGTCACCTAGTGCAG,48500 fluorescence intensity (a.u.)
12,CCCGCTCGCTCTCGTGCTGTCCGCCGACCTCAGCTCGCTCCGGAGTCACCTAGTGCAG,10000 fluorescence intensity (a.u.)
13,GACACACGATTTCTTAAGGCTCATACTTTATGCTTGTCTACGGAGTCACCTAGTGCAG,11300 fluorescence intensity (a.u.)
14,TATTTCTCTCGCCACAATCTCTGGCGGCGCCACAATCTTACGGAGTCACCTAGTGCAG,8850 fluorescence intensity (a.u.)
15,CTATTTTATAAAATCTTTGTTTATGCATACCAGCTAAATTCGGAGTCACCTAGTGCAG,8800 fluorescence intensity (a.u.)
16,TCTTGGCGCTGTCGGTGTGTGGGTGGCGTTATATTTTTTTCGGAGTCACCTAGTGCAG,9900 fluorescence intensity (a.u.)
17,GCGGTTGGGTTTGTGTGGTTTTTTTTGAAGGCGGAGTTGTCGGAGTCACCTAGTGCAG,12100 fluorescence intensity (a.u.)
18,CCCCATCAACCTCCTCTTCTTCTTCGCCTCGTCTCGTCTTCGGAGTCACCTAGTGCAG,9670 fluorescence intensity (a.u.)
19,TTTTATGTTTGTTGGTTGTTGAGTTTATGTGATTATATTTCGGAGTCACCTAGTGCAG,9050 fluorescence intensity (a.u.)
20,TTTTCTCTGTTTACTTTTTTTTTATTATTTTTTTGCGCCGCGGAGTCACCTAGTGCAG,8240 fluorescence intensity (a.u.)
21,ACTTTTTTTGGTGACTATGTGTTTCCCTGTGGTGGGCTTCCGGAGTCACCTAGTGCAG,12000 fluorescence intensity (a.u.)

row,Sequence,binding signal
1,TACTACACTATTAATATATGGTCCAACCTGTCATACACACCGGAGTCACCTAGTGCAG,10700 fluorescence intensity (a.u.)
2,GCGGGGTTCGTGGTGTGTGCGTGTGCGTCTCTCTCTGTCTCGGAGTCACCTAGTGCAG,21100 fluorescence intensity (a.u.)
3,CACTAAGTCCGTTCCCATGCCCATTTCTCCCTGCATATTACGGAGTCACCTAGTGCAG,9680 fluorescence intensity (a.u.)
4,ATGTTTGACACCGTTGACTTTTTAGTACGTGTTTGACCATCGGAGTCACCTAGTGCAG,28200 fluorescence intensity (a.u.)
5,GGGGTGGGGTGGAGAGGGTGAAGCGGCGACGGTGACGATGCGGAGTCACCTAGTGCAG,9870 fluorescence intensity (a.u.)
6,TTGATACCGTTGACTTTTTAGCACATGTTTGACCATTCATCGGAGTCACCTAGTGCAG,39400 fluorescence intensity (a.u.)
7,CGTAGGCCACGCCACCTCACCCTGTTGACCGAGTCAAACCCGGAGTCACCTAGTGCAG,11900 fluorescence intensity (a.u.)
8,TGTGTGCCTGTTGTCTCATTTGATCTGCCATTTCAGCGCACGGAGTCACCTAGTGCAG,10700 fluorescence intensity (a.u.)
9,GAGGGAGGGAGGGAGGGAGGGCGTGTAGCGTAGTTGGTGTCGGAGTCACCTAGTGCAG,18800 fluorescence intensity (a.u.)
10,CACTGCCACTCGCCACCCAGCTCCGTCCTATGCCTCCGCGCGGAGTCACCTAGTGCAG,12400 fluorescence intensity (a.u.)
11,CGAGTCGAGCTTTTCTTTCTTTGGTTGGTTGGTTGGTGTTCGGAGTCACCTAGTGCAG,19600 fluorescence intensity (a.u.)
12,CTGAACTCTCTCTCGCTCTCCGGCTCTCTGTATTCCTTCACGGAGTCACCTAGTGCAG,19800 fluorescence intensity (a.u.)
13,ATATTTATTAGTTGGCGTGTATGTAAAACTTGTGTGTTTCCGGAGTCACCTAGTGCAG,8400 fluorescence intensity (a.u.)
14,TGGATTTATTTATTCTTGTTCTTTTTCTCGAAAATTTCCACGGAGTCACCTAGTGCAG,8640 fluorescence intensity (a.u.)
15,CTTCTGCTGCTTCTCTCTCTCTCTCTGTGTCTAGTCTACCCGGAGTCACCTAGTGCAG,9420 fluorescence intensity (a.u.)
16,TCGACAATGTCACTCCATCATATCATGGCCAAAATATAACCGGAGTCACCTAGTGCAG,8140 fluorescence intensity (a.u.)
17,TATATATATATATATATATATATATATATATATAAGCGTCCGGAGTCACCTAGTGCAG,11300 fluorescence intensity (a.u.)
18,ATCTTGGGAAGGCCGTTACTCACTCTAGACTTTACTCCTCCGGAGTCACCTAGTGCAG,8270 fluorescence intensity (a.u.)
19,GGGTGGAGCTGAACTGATGGGCCGAACTATGTATGGTTGGCGGAGTCACCTAGTGCAG,9030 fluorescence intensity (a.u.)
20,GGCCCATCTGACCAAGCCCAGCTCGCGTCGTCGTGTTGATCGGAGTCACCTAGTGCAG,8930 fluorescence intensity (a.u.)
21,CGTCGCTTGGGGTGGTGTTGGTGGTTCTGAATTTTGATTGCGGAGTCACCTAGTGCAG,19200 fluorescence intensity (a.u.)
